Assay outcomes (PubChem BioAssay)
PNC assembly inh: inhibitors of perinucleolar compartment assembly. PC3M PTB-GFP, PNC prevalence imaging, 16 h; active compounds read low. activity change (PNC), negative = inhibition, % at 10 µM. actives 3.1% (n = 140,000). AID 2417;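 active = readout at or below -70, meaning at least 70% loss of cells showing the perinucleolar compartment, a nuclear body marking cancer cells; inconclusive = readout between -30 and a set limit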;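 also: plate controls were DMSO wells for no effect and camptothecin positive control wells for full effect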
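Read-out is percentage of cells bearing a perinucleolar compartment, from automated 20x imaging of fixed, Hoechst-stained PC3M PTB-GFP cells. Cells were seeded 4 h, then exposed 16 h to compound (23 nl of library stock) in duplicate plates.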
ALDH1A1 inh: blocks purified human ALDH1A1 activity; P00352; Purified ALDH1A1, NADH fluorescence, propionaldehyde substrate; Potency, µM (series often up to 75.3 µM), inactives show at the top dose activity, negative = inhibition, usual class: inhibitors; actives 7.3% (n = 220,000); AID 1030;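 also: potency is read from the fitted curve at half-maximal effect; plate controls were no enzyme wells and a reference inhibitor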
HPGD block: HPGD (human) dehydrogenase inhibition. actives 4.3% (n = 150,000). Potency, µM, without a hit: at the highest dose activity change, negative = inhibition, actives largely listed as inhibitors. P15428. purified HPGD, NADH fluorescence kinetic, PGE2 substrate. AID 894; also: potency is read from the fitted curve at half-maximal effect
Target sequence (P15428 whole entry, looked up): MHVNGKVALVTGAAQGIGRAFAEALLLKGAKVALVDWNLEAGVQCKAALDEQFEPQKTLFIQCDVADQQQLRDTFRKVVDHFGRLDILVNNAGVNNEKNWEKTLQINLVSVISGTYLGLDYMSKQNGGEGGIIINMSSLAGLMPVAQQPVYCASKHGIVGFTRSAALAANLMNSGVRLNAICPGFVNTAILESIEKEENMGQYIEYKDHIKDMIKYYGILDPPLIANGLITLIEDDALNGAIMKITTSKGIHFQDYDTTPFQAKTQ
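NADH formation kinetics: reaction with 30 uM PGE2 and 1 mM NAD+ (final), 20 nM enzyme, Tris-HCl pH 8 with Tween 20, after 15 min compound preincubation at room temperature. Fluorescence change, last versus first of five reads.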
An asterisk follows results filed as active; ? = inconclusive; / = no result shown; [ ] = dose if it differs, or a comment. A selection: hits, their analogues and other compounds. The true share with any hit is near 11%. Unless noted, calls follow the shape of the dose curve; as a rule, active = well fitted inhibition curve with a large enough effect (not every such curve was filed as active); inconclusive = small, poorly fitted or top-dose-only effect, or another doubt; inactive = no such curve, though single readings can be large or run the other way. Unless noted, % is scaled to controls: 0 for no effect and ±100 for the full control effect.

SMILES	PNC assembly inh	ALDH1A1 inh	HPGD block
COc1ccc(C(=O)Nc2cccc(C(C)=O)c2)cc1S(=O)(=O)N1CCOCC1	?	-9%	-1%
Cc1cccc(C)c1NC(=O)/C(=C/c1ccco1)c1ccccc1	27	?	-10%
CCOC(=O)c1c(NC(=S)Nc2ccc(OCC)cc2)sc2c1CCN(C)C2	/	24µM*	/
OCCNc1cc(-n2nc(-c3ccccc3)cc2-c2ccccc2)ncn1	9	-12%	-7%
O=C(Nc1ccc(N2CCOCC2)cc1)c1cc2ccccc2o1	-28	?	-24%
CN1CCN(C(=O)CCCOc2ccc(Cl)cc2Cl)CC1	-13	?	20µM*
O=C(O)c1cc(Cl)c(Cl)cc1C(=O)N1CCCC1	4	7%	-12%
Cc1c(Br)c([N+](=O)[O-])nn1C(C)C(=O)N1CCCc2ccccc21 (stereo not given)	30	2%	-4%
COc1ccc(Cc2nnc(N/N=C/c3ccc(O)cc3O)[nH]c2=O)cc1OC	-25	-7%	32µM*
COc1cc(CNn2c(C)n[nH]c2=S)cc(Cl)c1OCc1ccc(F)cc1	-7	-1%	13µM*
NNC(=O)c1ccc(N2CCc3ccccc32)c([N+](=O)[O-])c1	/	1.6µM*	/
CS(=O)(=O)Nc1ccc(C2=NN(C(=O)c3ccco3)C(c3ccccc3)C2)cc1 (stereo not given)	?	16µM*	-12%
O=C(Nc1cc2c(oc1=O)CCCC2=O)c1cccc(Cl)c1	-106*	?	-13%
Cc1nn(-c2cc(Cl)ccc2Cl)c(C)c1C(=O)O	/	6%	/
N#Cc1ccc(OCC(=O)N/N=C/C2CC=CCC2)cc1 (stereo not given)	/	-9%	/
CCOC(=O)c1oc2nc(C(C)C)c3c(c2c1N)CC(C)(C)OC3	9	?	?
CS(=O)(=O)c1ccc(S(=O)CC(=O)OCc2ccccc2)c([N+](=O)[O-])c1 (stereo not given)	/	13µM*	/
CCOc1ccc(NC(=O)CCC(=O)c2ccc(-c3ccccc3)cc2)cc1	27	5%	-5%
C/C(=N\NC(=S)NCc1ccccc1)c1cccc(Br)c1	/	1%	/
COc1ccc(OCCSc2nnnn2C2CCCCC2)cc1	?	22µM*	-15%
CCCCCCN(C(=O)CCCCCN1C(=O)NC(c2ccccc2-c2ccccc2)C(C(=O)OCc2ccccc2)=C1C)C(C(=O)NCCCC)c1ccc(OCC(=O)OC)c(C(=O)OC)c1 (stereo not given)	/	35µM*	-12%
CC#CCN1c2ccccc2[C@]23C[C@@H](C(=O)OC)N(S(=O)(=O)c4ccc5c(c4)OCCN5C)C2=NC(C(=O)OC)=C(C(=O)OC)[C@H]13	/	-6%[13.5 µM]	-1%
COc1ccc(NC(=O)c2ccc(Cl)c(NC(=O)c3ccncc3)c2)cc1	/	-14%	/
COc1ccc(Br)c(C(=O)NCCC(C)C)c1	-14	6%	13µM*
NCC12CC3CC(C1)CC(c1ccc(Cl)cc1)(C3)C2	/	7%	/
SMILES	PNC assembly inh	ALDH1A1 inh	HPGD block
CC[n+]1c(C)sc2c(C)cc(C)cc21	-99*	13%	-1%
CCn1c(CSc2nc(C)cc(C)n2)nnc1SCC(=O)Nc1nc(-c2ccccc2)cs1	-17	8%	-11%
CCOC(=O)c1sc(N)nc1-c1ccccc1	?	?	-27%
O=C(C1CC=CCC1)N1CCC(CO)(Cc2ccc(Cl)cc2)CC1 (stereo not given)	/	5%	/
O=C(CSc1nnnn1C1CCCCC1)Nc1ccc2c(c1)OCO2	-17	7.9µM*	-3%
Cn1c(/C=N/NC(=O)c2ccccc2)nc2ccccc21	54	?	?
CCn1cc(C(=O)NCc2ccco2)c(=O)c2cc(S(=O)(=O)N3CCCCCC3)ccc21	?	8.9µM*	-24%
Cc1ccc(S(=O)(=O)NNc2nc3ccccc3nc2C(F)(F)F)cc1	-7	7.1µM*	3.2µM*
Cc1c(NC(=S)NC(=O)c2cc3ccccc3o2)c(=O)n(-c2ccccc2)n1C	25	4%	-12%
CCC(C)NCC(=O)Nc1sc2c(c1C(N)=O)CCC2 (stereo not given)	22	-8%	-13%
Cc1cc(/C=C2\NC(=S)NC2=O)c(C)n1-c1cccnc1	/	23%	/
COc1ccc(CN=Cc2c(O)[nH]c3ccccc23)cc1	/	-2%	/
CCCCOc1ccc(/C=C/C(=O)Nc2ccc([N+](=O)[O-])cc2C)cc1	?	3%	-17%
CC1=NN(C(=S)Nc2ccccc2)C(C)(C)C1	/	-6%	/
CCc1ccccc1-n1c(SCC(=O)Nc2ccc3c(c2)OCCO3)nc2[nH]ncc2c1=O	-21	-10%	-4%
C#CCSc1nc(C)cc(C(=O)OCC)c1C#N	/	-8%	/
Cc1sc(NC(=O)c2ccccc2F)c(CN2CCCCC2)c1C	?	3%	-17%
Cn1ccc(C(=O)Nc2ccc(Br)cc2Br)n1	16	-5%	?
CCN(CC)S(=O)(=O)c1cccc(-c2nnc(SC(C)C#N)n2Cc2ccccc2)c1 (stereo not given)	5	7.9µM*	-1%
